{"source": "PubChem BioAssay AID868", "about": "(SRMLSC, 2007)", "note": "Among all 190,000 compounds or so, about 3,500 (1.8%) were called active. The sample holds actives, similar compounds and a random draw of the others, so the mix is not that of the screen. A number with no mark means an inactive call.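 Rule for the calls: active = inhibition above a set limit, 3 SD over mean compound inhibition (cut at about 8.4% in these data); inactive = the rest.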", "data": [{"experiment": "inhibitors of the yeast RAM network, primary screen, dse1pr::URA3 reporter, 5-FOA selection (AID 868);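 note: 0% = DMSO-only wells with no growth and 100% = 10 µM 1-NA-PP1 full growth; inhibition rescues growth on 5-FOA so higher OD means more RAM inhibition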", "conditions": "S. cerevisiae dse1pr::URA3 reporter, 5-FOA growth OD615, 2 d; at 50 µM; hits give high values; analog-sensitive cbk1-as2 kinase mutant strain", "values": [{"smiles": "COCCn1c(C)cc(C(=O)COC(=O)/C=C/c2cccc(OC)c2)c1C", "inhibition": "8.25%"}, {"smiles": "C/C(N)=C(/C#N)C(=O)COC(=O)CNS(=O)(=O)c1ccc(C)cc1", "inhibition": "-0.96%"}, {"smiles": "COc1ccccc1CNC(=O)CNC(=O)c1cn(-c2ccccc2OC)c(=O)c2ccccc12", "inhibition": "1.48%"}, {"smiles": "CCCCOc1ccc(C(=O)NCc2ccco2)cc1", "inhibition": "0.66%"}, {"smiles": "COc1ccc(/C=C2\\SC(=N)N(c3ccc(F)cc3)C2=O)cc1", "inhibition": "2.04%"}, {"smiles": "O=C(NCCc1ccco1)c1nn(Cc2ccccc2)c(=O)c2ccccc12", "inhibition": "11.2% (active)"}, {"smiles": "Cc1ccc(C2C3=C(Nc4[nH]n(-c5ccccc5)c(=O)c42)c2ccccc2C3=O)cc1", "note": "(centres undefined)", "inhibition": "4.88%"}, {"smiles": "O=c1[nH]n2c(-c3ccccc3)nc(O)c2c2ccccc12", "inhibition": "2.15%"}, {"smiles": "OC1CSc2nc3ccccc3n2C1", "note": "(centres undefined)", "inhibition": "0%"}, {"smiles": "NC(N)=Nc1nc2ccc(Br)cc2c(=O)[nH]1", "inhibition": "-0.37%"}, {"smiles": "OCC(CO)(CO)NCc1ccc(-c2ccccc2)cc1", "inhibition": "1.38%"}, {"smiles": "O=c1[nH]c(N2CCN(Cc3ccc4c(c3)OCO4)CC2)nc2c1CCCC2", "inhibition": "0.84%"}, {"smiles": "CN(C)S(=O)(=O)c1cccc(NC(=O)COC(=O)c2cc(=O)[nH]c(=O)[nH]2)c1", "inhibition": "0.97%"}, {"smiles": "CCOC(=O)/C(N=Nc1cc(C(=O)O)cc(C(=O)O)c1)=C(\\O)CCl", "inhibition": "0%"}, {"smiles": "Cc1cccc(-n2cnc(C(=O)NNC(=S)Nc3ccccc3)c2)n1", "inhibition": "1.6%"}, {"smiles": "Cc1cc(C)c2c(-n3cccc3)c(NC(=O)OCc3ccccc3)sc2n1", "inhibition": "5.58%"}, {"smiles": "Cc1c(CN2CCC(C)CC2)c(=O)n(-c2ccccc2)n1C", "inhibition": "0.66%"}, {"smiles": "CCCC(C(=O)n1nc(C)cc1C)C(NS(=O)(=O)c1ccc(C)cc1)c1ccccc1", "note": "(centres undefined)", "inhibition": "11.7% (active)"}, {"smiles": "COc1ccc(OCCCn2cccc2/C=C2/C(=N)N3OC(C)=CC3=NC2=O)cc1", "inhibition": "12.5% (active)"}, {"smiles": "O=C(/C=C/c1ccccc1Cl)Nc1ccc(S(=O)(=O)Nc2ncccn2)cc1", "inhibition": "5.65%"}, {"smiles": "COc1ccc2c(CC(=O)Nc3nnc(C4CC4)s3)coc2c1", "inhibition": "3.72%"}, {"smiles": "CCOc1ccc(CN(Cc2ccco2)S(=O)(=O)c2ccc(-n3cnnn3)c(OC)c2)cc1", "inhibition": "6.13%"}, {"smiles": "CC(=O)Nc1ccc(SCC(=O)Nc2ccccc2Oc2ccccc2)cc1", "inhibition": "1.01%"}, {"smiles": "COC(=O)c1ccccc1Sc1c(/C=N/OCc2ccc(Cl)cc2)c(C(F)(F)F)nn1C", "inhibition": "8.63% (active)"}, {"smiles": "Cc1noc(NS(=O)(=O)c2ccc(NC(=O)C34CCC(CC3)C4)cc2)c1C", "inhibition": "2.19%"}, {"smiles": "Cc1ccc(C(=O)NC(=S)Nc2ccccc2C)cc1", "inhibition": "-0.37%"}, {"smiles": "COc1cccc2cc(/C(C)=N/NC(=O)c3ccco3)oc12", "inhibition": "1.11%"}, {"smiles": "CC1=C/C(=N\\S(=O)(=O)c2ccccc2)C(C(C)C)=CC1=O", "inhibition": "3.57%"}, {"smiles": "Cc1cc(C)cc(NC(=O)CSc2ccccc2)c1", "inhibition": "1.47%"}, {"smiles": "CCOC(=O)C(C)n1nc(-c2ccccc2)c2ccccc2c1=O", "note": "(centres undefined)", "inhibition": "0.13%"}, {"smiles": "COc1cc(C=O)c(Br)cc1OCC(=O)NCc1ccccc1", "inhibition": "3.38%"}, {"smiles": "CCC(C(=O)Nc1ccc(C(C)C)cc1)c1ccccc1", "note": "(centres undefined)", "inhibition": "3.4%"}, {"smiles": "CCOC(=O)C1=C(C)N=c2s/c(=C\\C(=O)OC)c(=O)n2C1c1ccc(OC)cc1", "note": "(centres undefined)", "inhibition": "2.7%"}, {"smiles": "CC(C)Oc1ccc(Cc2n[nH]c(=S)n2Cc2ccccc2)cc1Cl", "inhibition": "9.13% (active)"}, {"smiles": "O=C(O)C1CCCN(S(=O)(=O)c2cccc3cccnc23)C1", "note": "(centres undefined)", "inhibition": "2.19%"}, {"smiles": "O=C(O)C1CC=C(Cl)CC1C(=O)NCc1ccccc1", "note": "(centres undefined)", "inhibition": "1.08%"}, {"smiles": "O=C(c1cc2c(s1)CCC2)N1CCN(c2ccccc2)CC1", "inhibition": "4.37%"}, {"smiles": "CCc1nnc(NC(=O)c2cccs2)s1", "inhibition": "1.49%"}, {"smiles": "Cc1cc(C)c(C(N)=O)c(Cl)n1", "inhibition": "-0.5%"}, {"smiles": "O=C(N/N=C\\c1ccc(-c2ccc(Cl)c(Cl)c2)o1)C(=O)N1CCCC1", "inhibition": "8.47% (active)"}, {"smiles": "CN1CCN(C(=O)CCc2ncc(C(F)(F)F)cc2Cl)CC1", "inhibition": "-0.55%"}, {"smiles": "CCOC(=O)C1(Cc2cccc(OC)c2)CCCN(S(=O)(=O)c2cccnc2)C1", "note": "(centres undefined)", "inhibition": "0.14%"}, {"smiles": "O=C(NCc1ccc(Cl)cc1)NCc1ccc(Cl)cc1", "inhibition": "2.41%"}, {"smiles": "Cc1ccc(C(=O)N/C(=C/c2cccs2)C(=O)NCC2CCCO2)cc1", "note": "(centres undefined)", "inhibition": "0.13%"}, {"smiles": "O=C(c1cccs1)n1nc(NCc2ccccc2)nc1NCc1ccccc1", "inhibition": "11.2% (active)"}, {"smiles": "CCOc1ncccc1C(=O)OCC(=O)NC1CC1", "inhibition": "-0.99%"}, {"smiles": "COc1cccc(-n2c(=S)sc3c(=O)n(-c4ccccc4OC)c(SCC4OCCO4)nc32)c1", "inhibition": "7.01%"}, {"smiles": "Cc1n[nH]c(=O)n1-c1ccc(C(C)C)cc1", "inhibition": "0.86%"}, {"smiles": "COc1ccc(CCNC2=C(Cl)C(=O)N(Cc3ccccc3)C2=O)cc1OC", "inhibition": "8.57% (active)"}, {"smiles": "Cc1ccc(NC2=C(Cl)C(=O)OC2OC(=O)c2ccccc2C)cc1", "note": "(centres undefined)", "inhibition": "12.9% (active)"}, {"smiles": "CCCCc1nc(NCc2ccccc2)c(C#N)c2c1CCCC2", "inhibition": "8.74% (active)"}, {"smiles": "Cc1ccccc1C(=O)OC1OC(=O)C(Cl)=C1Nc1ccccc1", "note": "(centres undefined)", "inhibition": "6.67%"}, {"smiles": "COc1c(Br)cc2c(C)c(C(=O)N3CCOCC3)oc2c1Br", "inhibition": "13.5% (active)"}, {"smiles": "CCCCC(=O)Nc1cc(C)c2c(=O)oc3ccccc3c2n1", "inhibition": "7.85%"}, {"smiles": "N#Cc1ccc(C(=O)Nc2nc(-c3cccs3)c(C(=O)C(F)(F)F)s2)cc1", "inhibition": "3.01%"}, {"smiles": "Cc1ccc(C(=O)NCCNS(=O)(=O)c2ccccc2)cc1", "inhibition": "0.27%"}, {"smiles": "COc1ccc(OCc2cccc(C(=O)N3CCCC3)c2)cc1", "inhibition": "-0.11%"}, {"smiles": "O=C(NN1C(=O)C2C3C=CC(O3)C2C1=O)c1ccncc1", "note": "(centres undefined)", "inhibition": "2.74%"}, {"smiles": "O=C(Nc1ccc(N2CCN(C(=O)c3cccs3)CC2)cc1)c1cccnc1Cl", "inhibition": "0.88%"}, {"smiles": "Cc1nccn1CCCNC(=O)CC1C(=O)NCCN1Cc1ccc(Cl)c(F)c1", "note": "(centres undefined)", "inhibition": "-1.07%"}, {"smiles": "O=C(NC1CC1)c1ccc(-c2ccccc2)cc1", "inhibition": "1.25%"}, {"smiles": "CC(Sc1nnnn1C)C(=O)NC(=O)NC1CCCCC1", "note": "(centres undefined)", "inhibition": "0.61%"}, {"smiles": "CCCC(=O)OCC(=O)Nc1cc(Cl)ccc1[N+](=O)[O-]", "inhibition": "0.82%"}, {"smiles": "Cc1cc(C)n2nc(C(=O)N(C)C(c3ccccc3)c3ccccc3)nc2n1", "inhibition": "2.14%"}, {"smiles": "Cc1ccccc1CN1C[C@@H]2C[C@@H](c3ccc4nsnc4c3)N3CCC[C@@]23C1=O", "inhibition": "1.56%"}, {"smiles": "C=C(C)c1cccc(C(C)(C)NC(=O)NCCN(CC)CC)c1", "inhibition": "1.45%"}, {"smiles": "Cc1ccc(S(=O)(=O)NNC(=O)Nc2cccc3ccccc23)cc1", "inhibition": "8.69% (active)"}, {"smiles": "COC(=O)c1ccc(NC(=O)c2ccco2)cc1", "inhibition": "0.13%"}, {"smiles": "C=CCOC(=O)C1=C(C)OC(N)=C(C#N)C1c1ccc(F)cc1", "note": "(centres undefined)", "inhibition": "1.6%"}, {"smiles": "CN(CC(=O)N1CCN(c2ccccc2)CC1)S(=O)(=O)c1cccs1", "inhibition": "1.71%"}, {"smiles": "COc1ccc(C(=O)NNS(=O)(=O)c2ccc(C)cc2)cc1", "inhibition": "1.12%"}, {"smiles": "Cc1cccn2c(CN(C)C3CCCc4ccccc43)c(C(=O)N3CCOCC3)nc12", "note": "(centres undefined)", "inhibition": "1.88%"}, {"smiles": "CC(C)Nc1nnc(SCC(=O)/C=C2\\N(C)c3ccccc3C2(C)C)s1", "inhibition": "10.6% (active)"}, {"smiles": "COCCN(CC(=O)Nc1ccccc1C)S(=O)(=O)c1ccc(S(=O)(=O)N2CCCC2)cc1", "inhibition": "9.62% (active)"}, {"smiles": "Nc1ccc(-c2nnc(-c3ccc(-c4ccccc4)cc3)o2)cc1", "inhibition": "6.59%"}, {"smiles": "CC(=O)Nc1ccccc1NC(=O)c1cc(C)cc(C)c1", "inhibition": "1.49%"}, {"smiles": "Cc1ccc(NC(=O)c2csc3c2CCCC3)cc1", "inhibition": "0.75%"}, {"smiles": "CCOC(=O)C1CCCN(C(=O)COc2ccc(N(C)S(=O)(=O)c3ccc(C)cc3)cc2)C1", "note": "(centres undefined)", "inhibition": "-0.86%"}, {"smiles": "CCOC(=O)c1cc2sccc2n1Cc1ccc(C#N)cc1", "inhibition": "8.47% (active)"}, {"smiles": "CCCCS(=O)c1snnc1C", "note": "(centres undefined)", "inhibition": "-0.12%"}, {"smiles": "O=C(Nc1ccnc(-c2ccncc2)n1)c1cccs1", "inhibition": "-0.85%"}, {"smiles": "COc1cc(C(=O)Nc2cc(C(F)(F)F)ccc2N2CCOCC2)ccc1O", "inhibition": "0.55%"}, {"smiles": "CCOC(=O)CSC1=C(C#N)C(c2ccco2)C(C(=O)OCc2ccccc2)=C(C)N1", "note": "(centres undefined)", "inhibition": "17.6% (active)"}, {"smiles": "CCN(CC)S(=O)(=O)c1ccc2[nH]cc(C(=O)NCCc3ccccc3)c(=O)c2c1", "inhibition": "6.86%"}, {"smiles": "COCc1c(C(=O)OCc2c(C)noc2C)oc2ccccc12", "inhibition": "0.88%"}, {"smiles": "Cc1ccc(NC(=O)Cn2cccc2C2=NC(c3ccccc3)CO2)c(C)c1", "note": "(centres undefined)", "inhibition": "0.92%"}, {"smiles": "COc1ccc(OCC(=O)Nc2cc(C)c(Cl)cc2OC)c([N+](=O)[O-])c1", "inhibition": "1.54%"}, {"smiles": "COC(=O)CSc1nc(C2CC2)nc2ccccc12", "inhibition": "-0.4%"}, {"smiles": "COc1cc(N/C=C2\\CC(=O)NC(C)=C2C#N)cc(OC)c1OC", "inhibition": "2.13%"}, {"smiles": "Cc1ccccc1CSCCNC(=O)c1ccc(N(C)S(=O)(=O)c2ccccc2)cc1", "inhibition": "14.2% (active)"}, {"smiles": "CCCCN(C)c1ccc([N+](=O)[O-])cc1", "inhibition": "-1.26%"}, {"smiles": "Cc1ccsc1C1C(C#N)=C(N)OC2=C1C(=O)CC(C)C2", "note": "(centres undefined)", "inhibition": "2.12%"}, {"smiles": "CCOC(=O)CSc1nc2c(sc(=S)n2CCc2ccccc2)c(=O)n1Cc1ccco1", "inhibition": "10.1% (active)"}, {"smiles": "CCOCC(=O)Nc1sc2c(c1C(=O)OCC)CCCC2", "inhibition": "2.1%"}, {"smiles": "COC(=O)CSc1nc2c(c(C3CC=CCC3)c1C#N)CCC2", "note": "(centres undefined)", "inhibition": "8.53% (active)"}, {"smiles": "Cc1cccc(Cn2c(SCCO)nc3c2c(=O)n(C)c(=O)n3C)c1", "inhibition": "0.88%"}, {"smiles": "CCOC(=O)/C(C#N)=C/c1ccc(N2CCCCC2)cc1", "inhibition": "1.57%"}, {"smiles": "COc1ccc(NC(=O)COC(=O)CNC(=O)C2CCCCC2)cc1", "inhibition": "0.13%"}, {"smiles": "O=C1c2ccccc2C(=O)N1CCCc1nc(-c2ccccc2)no1", "inhibition": "3.93%"}]}]}
